Data: ChEMBL document CHEMBL3988442, “University of Dundee, Small-Polar-MMV Screening Library” (2021)
The whole screen tested about 48,000 compounds, of which about 13,000 (27%) showed an effect of 50% or more. The list shows a part of the results.

Tested on: Wolbachia pipientis
Experiment: Anti-Wolbachia Cell-Based Screen
Format: functional
Design: scale not given: in the data most compounds retested in dose-response had high values
Conditions: 5 µM

Row | SMILES | Percent Effect [%]
1 | CCC[C@@H](NC(N)=O)C(=O)N1CCc2ccccc2CC1 | 5.215
2 | Cc1nnc(C(C)N2CCCN(Cc3noc(C4CC4)n3)CC2)o1 (stereo not drawn) | 5.084
3 | CCCc1n[nH]c(C2CN(CCCOc3ccccc3)CCO2)n1 (stereo not drawn) | -4.502
4 | CC(C)(O)CN1CCC(=O)N(Cc2ccco2)Cc2cc(F)ccc21 | 108.3
5 | O=C(NCC1(c2ccc(F)cc2)CCC1)N1CCC2(C1)OCCO2 | -19.46
6 | CC1(C(=O)N2CCOCC2)CN(Cc2ccccn2)CCO1 (stereo not drawn) | -10.18
7 | CC[C@@H]1N(Cc2ccco2)CCC[C@]12CCC(=O)N2C.O=C(O)C(F)(F)F | 98.83
8 | CC(C)CN1C(=O)C2(CCN(Cc3cccs3)C2)c2ccccc21.O=C(O)C(F)(F)F (stereo not drawn) | 129.4
9 | Cc1nc(-c2ccc(C(=O)O)cc2)cc(C2CCN(C(C)C)CC2)n1 | 130.3
10 | Cc1ncc(Cl)c(C(=O)N2CC(=O)N(C)c3ccccc32)n1 | -4.054
11 | Cn1cc(NC(=O)N2CCC(NS(C)(=O)=O)CC2)ccc1=O | -4.185
12 | Cn1ncc2c(=O)[nH]c(CN3CCCC3CC(C)(C)C)nc21 (stereo not drawn) | 114.1
13 | Cc1cc(NC(=O)Cn2ccc(-c3ccc4c(c3)OCO4)n2)n(C)n1 | 140.3
14 | CC(C)CN1CCS(=O)(=O)[C@@H]2CCN(S(=O)(=O)C3CC3)CC[C@@H]21.O=C(O)C(F)(F)F | 4.008
15 | CCO[C@H]1CO[C@@]2(CCCN(S(=O)(=O)c3ccccc3)C2)C1 | -23.06
16 | CC(C)C(=O)N1CCC2(CC1)NC(=O)[C@H]1CN(C(=O)N(C)C)C[C@H]12 | -23.47
17 | CN(CC(=O)Nc1ccccc1C(=O)NC1CC1)Cc1ccccc1Cl | 6.232
18 | CC(C)CCC(=O)N1CC[C@@H]2[C@H](CC1)N(S(C)(=O)=O)CCS2(=O)=O | 94.59
19 | COC(=O)c1cccc(S(=O)(=O)NC(=O)c2ccccc2F)c1 | 8.807
20 | Cn1cc(C(=O)NC2CCN(Cc3ccn(C)c(=O)c3)CC2)cn1 | -2.603
21 | CC(C)CN1CC[C@@H]2[C@H](CC1)N(C(=O)c1ccccc1)CCS2(=O)=O.O=C(O)C(F)(F)F | -7.451
22 | COCCN1CCOCC12CCN(C(=O)Cc1cccs1)CC2.O=C(O)C(F)(F)F | 7.053
23 | CC(C)n1cc(CN2CCCN(C(=O)CN3CCCC3=O)CC2)cn1 | 122.9

Row | SMILES | Percent Effect [%]
24 | Cc1ccc(OCC(=O)NS(=O)(=O)c2c(C)noc2C)cc1C | 20.27
25 | CCCc1ccc(OCCNCc2ccco2)c(OC)c1.Cl | -10.12
26 | Cc1cccc(-c2nc(CN3CCn4c(nnc4C4CC4)C3)no2)c1 | 0.9786
27 | O=C(COC[C@]12COC[C@H]1CN(C1CCC1)C2)N1CCCC1.O=C(O)C(F)(F)F | 91.79
28 | Cc1cc(C[S+]([O-])CC(=O)Nc2c(C)cccc2C)no1 (stereo not drawn) | 4.503
29 | CCCc1cc(NCCC2CCCOC2)n2nccc2n1 (stereo not drawn) | -37.65
30 | Cc1cnc(NC(=O)N2CCCC2)s1 | 11.08
31 | CS(=O)(=O)N1CCC(NC(=O)COc2ccc3ccccc3c2)CC1 | 103.7
32 | CN(C)C(=O)N[C@@H]1CN(C2CCOCC2)[C@@H]2CCCO[C@@H]21.O=C(O)C(F)(F)F | -11.3
33 | O=C(CN1CCOCC1)N1CCC2(CCCN(C3CCOCC3)C2=O)C1 (stereo not drawn) | 102.1
34 | Cc1cc(NC(=O)CNC(C)(C)c2nc(C)c(C)s2)no1 | -14.55
35 | CC(=O)N1CCC(C(=O)N2CCOC(CC3CCCCC3)C2)CC1 (stereo not drawn) | -4.464
36 | Cc1ncsc1C(=O)NCc1cccs1 | -3.425
37 | Cc1cccc2c(=O)c(C(=O)N3CCCC4(CN(C)C(=O)O4)C3)c[nH]c12 (stereo not drawn) | 3.697
38 | CO[C@H]1CO[C@@]2(CCCN(C(=O)C3CC=CC3)C2)C1 | 107.2
39 | CC(=O)NC1CCN(c2nc(C)nc3c2c(C)nn3C)C1 (stereo not drawn) | -5.882
40 | c1cc(CCN2CCN(c3ccc4nncn4n3)CC2)ccn1 | 116
41 | COC(=O)CC1CCCCN1CC(=O)Nc1cc(F)ccc1F (stereo not drawn) | 97.72
42 | Cc1noc(C)c1C(=O)N(C)C(C)c1ccc(S(C)(=O)=O)cc1 (stereo not drawn) | -13.22
43 | COCc1nc(N(C)C)ncc1C(=O)NC(C)C | 11.32
44 | CCNC(=O)C1CN(Cc2c(-c3cc(C)on3)nn(C)c2Cl)CCO1 (stereo not drawn) | -15.99
45 | Cc1occc1C(=O)N1CCC2(CC1)CN(Cc1nccs1)CCO2.O=C(O)C(F)(F)F | -1.97
46 | O=C(CCN1C[C@@H]2CC[C@H]1C2)N1CCN(c2cccc(Cl)c2)C(=O)C1 | 108.3

Row | SMILES | Percent Effect [%]
47 | Cc1cc(C(F)F)nn1C(C)C(=O)NCc1ncc[nH]1 (stereo not drawn) | 132.9
48 | NC(=O)c1cccc(CNC(=O)NCCOc2ccc(F)c(F)c2)c1 | 0.2822
49 | CC(C)NC(=O)[C@H]1C[C@@H]2CN(C(=O)NC(C)C)C[C@H]1O2 | -20.07
50 | Cc1c(C(=O)NC2(C#N)CCCC2)nnn1-c1ccccc1Cl | -3.476
51 | CC(C)n1ccnc1C1CCN(C(=O)c2ccccc2N(C)C)CC1 | -47.93
52 | CN(CC(F)(F)F)C(=O)CNC(=O)N1CCCC(C(F)(F)F)C1 (stereo not drawn) | 92.98
53 | O=C(CSCC1CC1)N1CCC2(CCCN(C3CCOCC3)C2=O)C1 (stereo not drawn) | 90.41
54 | Cc1nc(CN(C)C(=O)c2cc(C)sc2NC(=O)C(C)(C)C)no1 | -2.602
55 | Cc1nc2cc(C(=O)N3C[C@@H](C(=O)O)[C@H](c4ccncc4)C3)ccc2[nH]1 | -0.783
56 | CN(Cc1ccco1)Cc1ccccc1CNC(=O)c1cnccn1 | 7.808
57 | O=C(N1CCOCC1)[C@@]12CCO[C@@H]1CCN(CC1CCCCC1)C2.O=C(O)C(F)(F)F | 16.73
58 | CCN1CCC2(CN(C(=O)N(C)C)CC23CCNCC3)C1=O.O=C(O)C(F)(F)F (stereo not drawn) | -16.29
59 | Cc1nccn1C1CCCN(C(=O)c2ccc3c(c2)COC3)C1 (stereo not drawn) | 0.6755
60 | COc1ccc(CNC(=O)CCc2nnc3ccccn3c2=O)cc1 | 126.1
61 | CC(CCc1ccco1)NC(=O)Nc1cc(C(F)(F)F)c[nH]c1=O (stereo not drawn) | -5.295
62 | Cc1ccccc1CCCN(Cc1ccccn1)S(C)(=O)=O | 19.14
63 | CC(C)N1[C@@H](C(=O)NCCN(C)C)C[C@H]2CN(c3ncccn3)C[C@H]21.O=C(O)C(F)(F)F.O=C(O)C(F)(F)F.O=C(O)C(F)(F)F | -8.926
64 | CN1C(=O)CO[C@H](c2ccc(NC(=O)Nc3ccccc3)cc2)[C@H]1CO | -13.1
65 | CCCc1nc(C(C)(C)NC(=O)c2ccnn2C)no1 | 9.786
66 | CN(C)C(C(=O)N1CCN(CCn2cccc2)CC1)c1cccc(F)c1 (stereo not drawn) | -3.926
67 | Cc1cc(-n2cccn2)ccc1CN1C[C@@H](CN(C)C)[C@@H](CO)C1 | 14.35
68 | Cc1ccc(N2CCCN(C(=O)C3(C#N)CCCCC3)CC2)nn1 | 12.99
